# Results published in PubChem BioAssay (NCI).
# Compounds without any hit were thinned out: in the full panel of roughly 83,000, 20% have a hit.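 Growth was measured after 48 h exposure to one concentration of compound in 96-well plates. Values under 10 count as active.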 Calls of active or inactive are those of the source.
# System: SN12C renal
# Experiment: NCI-60 one-dose screen, 48 h (100 = growth as untreated, 0 = no growth, -100 = all killed)
# Details: 10 µM unless noted
row,Compound,growth
1,COc1cc(-c2nnc(-c3nc(-c4cc(OC)c(OC)c(OC)c4)n4ccccc34)o2)ccc1N,50.4% (inactive)
2,O=C(Nc1ccc2c(c1)C(=O)c1ccccc1-2)c1ccccc1,56.9% (inactive)
3,COc1ccc(CNC(=O)c2c(C)n([O-])c3ccc(OC)cc3[n+]2=O)cc1,108% (inactive)
4,N#CC(C#N)C(C#N)C#N,99.9% (inactive)
5,CC[N+](CCCCCCCCCC[N+](CC)(c1ccccn1)c1ccccn1)(c1ccccn1)c1ccccn1,5.03% (active)
6,CCCCCCCSc1ncnc2[nH]ncc12,86.1% (inactive)
7,CC(C)N(Cc1ccccc1)c1c(S)ssc1=S,11% (inactive)
8,O=C(NCCNC(=O)Oc1cccc2ccccc12)Oc1cccc2ccccc12,105% (inactive)
9,Cc1[nH]c(=O)[nH]c(=O)c1CCSSCCc1c(C)[nH]c(=O)[nH]c1=O,104% (inactive)
10,CC(C)N(Cc1ccccc1)c1c(Cl)ssc1=O,99.7% (inactive)
11,COc1cnc2c(c1)C(=O)c1c-2n(CCCN2CCCC2)c(=O)c2cc(F)ccc12,9.02% (active)
12,CSc1nc(-c2ccc(O)cc2O)c2c(=O)[nH]c(Nc3ccc(S(=O)(=O)Nc4nc(C)cc(C)n4)cc3)nc2n1,107% (inactive)
13,c1ccc(COc2ccc(Nc3ncnc4c3cnn4-c3ccccc3)cc2)cc1,97.4% (inactive)
14,O=C1/C(=C/c2ccc(F)cc2)Cc2ccccc21,99.5% (inactive)
15,CC[n+]1c(/C=C/c2ccc(N3CCCC3)cc2)cccc1/C=C/c1ccc(N2CCCC2)cc1,-79.9% (active)
